{"source": "paper PMC4552634", "about": "“A New Set of Chemical Starting Points with Plasmodium falciparum Transmission-Blocking Potential for Antimalarial Drug Discovery” (PLoS ONE, 2015)", "note": "Out of some 13,000 compounds screened, about 3,200 (25%) showed an effect of 50% or more. This is one part of the list.", "data": [{"system": "P. falciparum stage V gametocytes", "design": "BacTiter-Glo ATP luminescence viability of purified stage V gametocytes in 384-well plates, per cent inhibition versus DMSO", "settings": "48 h, 5 µM; inhibitor", "units": {"% Inhibition": "%"}, "values": [{"smiles": "CCCN1CCC(c2c[nH]c3ccc(NC(=O)Nc4cccc(Cl)c4Cl)cc23)CC1", "note": "[TCMDC-139182]", "% Inhibition": -83.82}, {"smiles": "O=C(/C=C/c1ccc(Cl)c(Cl)c1)N(Cc1ccccc1)C1CCC(CN2CCC(c3c[nH]c4ccccc34)CC2)CC1", "note": "(stereo not drawn) [TCMDC-140359]", "% Inhibition": 26.1}, {"smiles": "CCCCN(CCCC)CCCCNc1c2ccccc2nc2ccccc12", "note": "[TCMDC-137461]", "% Inhibition": 102}, {"smiles": "N#Cc1ccc(-c2ccc(C(=O)NC3CCN(CCN4CCC(c5cn(CCO)c6ccccc56)CC4)CC3)cc2)cc1", "note": "[TCMDC-138858]", "% Inhibition": -15.2}, {"smiles": "COc1cccc(C(=O)N2CCOC(CCN3CCC(c4ccccc4)CC3)(c3ccc(Cl)c(Cl)c3)C2)c1", "note": "(stereo not drawn) [TCMDC-135336]", "% Inhibition": -36.5}, {"smiles": "Fc1ccc2[nH]c(-c3cccc(-c4ccc(CNCC5CCCO5)cc4)c3)nc2c1.O=C(O)C(F)(F)F", "note": "(stereo not drawn) [TCMDC-133105]", "% Inhibition": -0.6383}, {"smiles": "CC(C)CCN(Cc1cncn1Cc1cccc(C(F)(F)F)c1)C(=O)c1ccccc1C#N", "note": "[TCMDC-132457]", "% Inhibition": 14.87}, {"smiles": "Cc1cc(NN=Cc2ccc(F)cc2)c2cccc(C)c2n1", "note": "[TCMDC-142082]", "% Inhibition": 83.37}, {"smiles": "COc1ccc2nccc([C@@H](O)CN3CCC(NCc4cc5ccc(C#N)cc5[nH]4)CC3)c2c1", "note": "[TCMDC-140696]", "% Inhibition": 8.806}, {"smiles": "CC[C@H]1C[N+]2([O-])CC[C@@H]1C[C@H]2[C@H](O)c1cc(-c2ccccc2)nc2ccc(OC)cc12", "note": "[TCMDC-141330]", "% Inhibition": 6.04}, {"smiles": "COc1cc2nc(NCCN3CCOCC3)n3nc(-c4ccccc4)nc3c2cc1OC", "note": "[TCMDC-124407]", "% Inhibition": -12.35}, {"smiles": "COc1cc2nc(N3CCC(CNC(=O)c4ccc(-c5ccc(C(=O)N(C)C)cc5OCCN(C)C)cc4)CC3)nc(N)c2cc1OC", "note": "[TCMDC-138760]", "% Inhibition": 100.1}, {"smiles": "O=C(NC1CCN(Cc2ccc(F)cc2)CC1)c1ccc(-c2cccc(C(F)(F)F)c2)s1", "note": "[TCMDC-134358]", "% Inhibition": -14.39}, {"smiles": "Cc1cc(-c2ccc(CN3Cc4ccccc4C3)cc2)ccc1S(=O)(=O)NCCN1CCCC1", "note": "[TCMDC-132293]", "% Inhibition": 17.83}, {"smiles": "O=C(NCCCCN1CCN(c2cccc(Cl)c2Cl)CC1)c1ccc2c(c1)CCN(C1CCC1)CC2", "note": "[TCMDC-136053]", "% Inhibition": 20.89}, {"smiles": "CC12CCC(=O)N1C(C(=O)Nc1cccc(C(=O)Nc3cccc(C(F)(F)F)c3)c1)CS2", "note": "(stereo not drawn) [TCMDC-125019]", "% Inhibition": 77}, {"smiles": "COc1ccc2nccc([C@@H](O)CN3CCC(NCc4ccc5sc(=O)[nH]c5c4)CC3)c2c1", "note": "[TCMDC-141199]", "% Inhibition": 32.68}, {"smiles": "c1cc(CNC2Cc3ccc(-c4cccs4)cc3C2)cc(-n2ccnc2)c1", "note": "(stereo not drawn) [TCMDC-134830]", "% Inhibition": -2.028}, {"smiles": "CCN(CC)CCOc1ccc(C(O)(C#CC(O)(c2ccccc2)c2ccc(OCCN(CC)CC)cc2)c2ccccc2)cc1", "note": "(stereo not drawn) [TCMDC-137197]", "% Inhibition": 109.6}, {"smiles": "CC1Cc2ccccc2N1S(=O)(=O)c1cccc(C(=O)Nc2nc(-c3ccccn3)cs2)c1", "note": "(stereo not drawn) [TCMDC-124559]", "% Inhibition": 76.73}, {"smiles": "CN1CCC(N(Cc2ccc(-c3ccc(C(F)(F)F)cc3)nc2)C(=O)Cn2c(CCc3cccc(F)c3F)cc(=O)c3ccccc32)CC1", "note": "[TCMDC-141407]", "% Inhibition": 27.49}, {"smiles": "c1ccc(-c2cc(NCCCn3ccnc3)nc(-c3cccnc3)n2)cc1", "note": "[TCMDC-125422]", "% Inhibition": 8.996}, {"smiles": "Oc1ccc2[nH]cc(C3CCN(CCCCCCCCCN4CCC(c5c[nH]c6ccc(O)cc56)CC4)CC3)c2c1", "note": "[TCMDC-139003]", "% Inhibition": 74.24}, {"smiles": "CCC(CC)N1C(=O)C(c2ccccc2)(c2ccccc2)N=C1N", "note": "[TCMDC-136516]", "% Inhibition": -14.59}, {"smiles": "O=C(Nc1ccccc1-c1nc2ccccc2s1)C(Cl)(Cl)Cl", "note": "[TCMDC-123676]", "% Inhibition": 7.005}, {"smiles": "Cl.Nc1nc(Nc2cccc(O)c2)nc2ccccc12", "note": "[TCMDC-124459]", "% Inhibition": 5.684}, {"smiles": "NC(=O)COc1cccc2c1CCN(CCN1CCC(NC(=O)c3ccc(-c4ccc(Cl)cc4)cc3)CC1)C2", "note": "[TCMDC-135479]", "% Inhibition": -28.95}, {"smiles": "Cc1nc2c(Nc3nc(-c4ccncc4)cs3)ncnc2n1-c1ccccc1Cl", "note": "[TCMDC-136288]", "% Inhibition": 72.25}, {"smiles": "COc1ccccc1C1CCN(CCCCNC(=O)c2ccc(/C=C/c3cc(Cl)cc(Cl)c3)cc2)CC1", "note": "[TCMDC-138241]", "% Inhibition": 103.9}, {"smiles": "CCN1CCN(c2cc(C)c3cc(NC(=O)c4ccc([N+](=O)[O-])c(C)c4)ccc3n2)CC1", "note": "[TCMDC-125576]", "% Inhibition": 24.57}, {"smiles": "Cc1[nH]c(C)c(-c2ccc(Oc3ccc(Cl)c(Cl)c3)cc2)c(=O)c1Br", "note": "[TCMDC-137397]", "% Inhibition": 72.37}, {"smiles": "Cc1cc(OCC2CCN(c3ncc(C(=O)NC4CC4)cc3Cl)CC2)ccc1F", "note": "[TCMDC-134032]", "% Inhibition": 14.47}, {"smiles": "Cc1cccc2nc(-c3ccc(-c4ccc(CN5CCN(c6ccc(C#N)cn6)CC5)cc4)s3)[nH]c12.O=C(O)C(F)(F)F", "note": "[TCMDC-133116]", "% Inhibition": 1.839}, {"smiles": "CCCC(C)NC(=O)[C@H](CC1CCCCC1)NC(=O)c1ccc(O)c(-c2cccc(C(F)(F)F)c2)c1", "note": "(stereo partly drawn) [TCMDC-140808]", "% Inhibition": 13.25}, {"smiles": "N=C(NCCCc1ccccc1)c1cccc(C(=N)NCCCc2ccccc2)n1", "note": "[TCMDC-137453]", "% Inhibition": 100.2}, {"smiles": "CN(C)Cc1cccc(-c2ccc(NC(=O)c3ccc4c(=O)n(CC5CCCO5)cnc4c3)cc2)c1", "note": "(stereo not drawn) [TCMDC-132365]", "% Inhibition": 80.9}, {"smiles": "COc1cc(N)c(Cl)cc1C(=O)NC1CCC(NCC2CCCCC2)CC1", "note": "(stereo not drawn) [TCMDC-136726]", "% Inhibition": 0.4196}, {"smiles": "COc1cc(NC(=O)N2CCOC(CCN3CCC(c4ccccc4)CC3)(c3ccc(Cl)c(Cl)c3)C2)cc(OC)c1", "note": "(stereo not drawn) [TCMDC-135343]", "% Inhibition": -16.83}, {"smiles": "Nc1c2ccccc2nc2cc(Cl)ccc12", "note": "[TCMDC-141999]", "% Inhibition": 16.16}, {"smiles": "Cc1cc(C)c2cc(CNCCCNc3nc4ccccc4[nH]3)[nH]c2c1", "note": "[TCMDC-140069]", "% Inhibition": 42.15}, {"smiles": "COc1cccc(C2CCN(CCCCNC(=O)c3ccc(NC(=O)c4ccc(Cl)cc4)cc3)CC2)c1", "note": "[TCMDC-138312]", "% Inhibition": 21.15}, {"smiles": "COc1ccc(Nc2nc(NC3CCN(Cc4ccccc4)CC3)cc(-c3ccncc3)n2)cc1", "note": "[TCMDC-134021]", "% Inhibition": -30.5}, {"smiles": "Cc1ccc(C)c(NC(=O)Nc2ccc(C)c(-c3ccc(C(=O)Nc4ccncc4)cc3)c2)c1", "note": "[TCMDC-133703]", "% Inhibition": -9.34}, {"smiles": "CCCNC(=O)c1cncc(-c2ccc(CNC3Cc4ccccc4C3)cc2)c1", "note": "[TCMDC-134242]", "% Inhibition": -9.717}, {"smiles": "CN1CCC(N2CCN(Cc3cccc(-c4ccc(-c5nc6ccccc6[nH]5)cc4)c3)CC2)CC1", "note": "[TCMDC-133850]", "% Inhibition": 29.34}, {"smiles": "Nc1nonc1-c1nc2c(-c3cccc(Cl)c3)nccc2n1CCCNC(=O)Cc1ccc(Cl)cc1", "note": "[TCMDC-135207]", "% Inhibition": 32.87}, {"smiles": "CC(C)(CNCc1ccc(C(F)(F)F)cc1)c1nc(-c2ccc(Cl)c(O)c2)c(-c2ccncc2)[nH]1", "note": "[TCMDC-140689]", "% Inhibition": 22.22}, {"smiles": "CNC(=O)c1ccccc1Nc1nc(Nc2ccc(N3CCOCC3)cc2)ncc1Cl", "note": "[TCMDC-134144]", "% Inhibition": -63.52}, {"smiles": "Cc1cccc(CN2CCCN(Cc3cccc(C(=O)Nc4ccc(C(C)(C)C)cc4)c3)CC2)c1", "note": "[TCMDC-135984]", "% Inhibition": -91.41}, {"smiles": "Cc1cccc2nc(-c3cccc(-c4cccc(CNCCNC(=O)c5ccnn5C)c4)c3)[nH]c12.O=C(O)C(F)(F)F", "note": "[TCMDC-133005]", "% Inhibition": -4.375}, {"smiles": "CCOC(=O)c1cn(CC)c2cc(N(C)CCc3ccc(OC)c(OC)c3)c(F)cc2c1=O", "note": "[TCMDC-124159]", "% Inhibition": 16.46}, {"smiles": "O=C(Nc1ccc2oc(-c3ccc(Br)cc3)nc2c1)c1ccc([N+](=O)[O-])o1", "note": "[TCMDC-123698]", "% Inhibition": 17.72}, {"smiles": "Cc1ccccc1C1CCN(C2CCC(NC(=O)/C=C/c3cccc(F)c3F)CC2)CC1", "note": "(stereo not drawn) [TCMDC-133525]", "% Inhibition": -91.19}, {"smiles": "O=C(Nc1ccc(Cl)cc1)Nc1nc2ccc([N+](=O)[O-])cc2[nH]1", "note": "[TCMDC-137530]", "% Inhibition": 30.09}, {"smiles": "CCCCCc1ccc(NC(=O)Nc2ccc(Cn3ncc(N4CCCNCC4)c(Cl)c3=O)cc2)cc1", "note": "[TCMDC-133312]", "% Inhibition": -21.48}, {"smiles": "COc1cc(Cc2cnc(N)nc2N)c2c(c1OC)OC(C)(C)C=C2", "note": "[TCMDC-138038]", "% Inhibition": -2.785}, {"smiles": "CCNc1cc(C(=O)N[C@@H](Cc2ccccc2)[C@H](O)CNCc2cccc(-c3cncnc3)c2)cc(N2CCCC2=O)c1", "note": "[TCMDC-141687]", "% Inhibition": 18.59}, {"smiles": "COc1ccc2nc3cc(Cl)ccc3c(NCCCCN3CCNCC3)c2c1", "note": "[TCMDC-137578]", "% Inhibition": 99.69}, {"smiles": "NC(=O)COc1c(C2CCN(CCN3CCC(CNC(=O)c4ccc(-c5ccc(C(F)(F)F)cc5)cc4)CC3)CC2)ccc2c1CCCC2", "note": "[TCMDC-134308]", "% Inhibition": 93.17}, {"smiles": "CCc1cn(C)c2c(N3CCCC3=O)cc(C(=O)N[C@@H](Cc3ccccc3)[C@H](O)CNC(C)(C)CCCC(C)C)cc12", "note": "[TCMDC-135199]", "% Inhibition": 78.23}, {"smiles": "C[C@@H](NC(=O)c1nn(-c2ccc(Cl)cc2)c(=O)c2ccccc12)C(C)(C)C", "note": "[TCMDC-124772]", "% Inhibition": -4.584}, {"smiles": "Cc1cccc2nc(-c3ccc(-c4cccc(NC(=O)NCc5cccc(F)c5)c4)s3)[nH]c12", "note": "[TCMDC-133285]", "% Inhibition": -13.08}, {"smiles": "Cc1ccccc1NC1=NC(=S)N(c2cccc(C(F)(F)F)c2)C12CCC(C(C)(C)C)CC2", "note": "(stereo not drawn) [TCMDC-125677]", "% Inhibition": 20.36}, {"smiles": "Oc1ccc(CCCNc2nc(NCc3cccc4ccccc34)nc(NC3CCNCC3)n2)cc1", "note": "[TCMDC-133392]", "% Inhibition": 57.4}, {"smiles": "COc1ccc2nccc(NCC3(O)CCC(NCc4ccc5c(n4)NC(=O)CS5)CC3)c2n1", "note": "(stereo not drawn) [TCMDC-134313]", "% Inhibition": 46.62}, {"smiles": "Cn1nc(C(F)(F)F)c(-c2ccc(F)cc2)c1NC(=O)Nc1ccc(F)cc1", "note": "[TCMDC-124506]", "% Inhibition": 65.51}, {"smiles": "CCOC(=O)c1[nH]c(-c2cc(Cl)nc(Cl)c2)nc1NC(=S)NCc1ccc(NS(C)(=O)=O)cc1", "note": "[TCMDC-138899]", "% Inhibition": -31.28}, {"smiles": "O=C(Nc1ccc(-c2cccc(-c3nc4ccc(C(F)(F)F)cc4[nH]3)c2)cc1)Nc1ccc(Cl)c(Cl)c1", "note": "[TCMDC-133278]", "% Inhibition": -24.62}, {"smiles": "Cc1cc(Nc2ccc(Cl)cc2)n2nc(C(F)(F)F)nc2n1", "note": "[TCMDC-123826]", "% Inhibition": -17.3}]}]}
